# Experimental data from PubChem BioAssay (NCI).
# Compounds without any hit were thinned out: in the full panel of roughly 79,000, 15% have a hit. Values without a mark were called inactive. Calls of active or inactive are those of the source. Rule as the data show it: active = growth inhibition above about 70%; inactive = the rest.
# Columns and labels:
# [1] = NCI Yeast Anticancer Drug Screen. Data for the rad52 strain (AID 147);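 also: 0% = growth of vehicle-treated control cultures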; settings: S. cerevisiae rad52 mutant growth inhibition, active compounds read high
# How it was run: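 Here a repair-compromised yeast strain receives each compound; its growth is then quantified and normalised to vehicle-only controls.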
# [2] = NCI Yeast Anticancer Drug Screen. Data for the wt1 strain (AID 149);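 also: 0% = growth of vehicle-treated wt1 cultures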; settings: S. cerevisiae wt1 strain (SPY 50644) growth inhibition, active compounds read high
# How it was run: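 Yeast wt1 strain exposed to compounds; growth inhibition measured relative to vehicle-treated controls.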
# [3] = NCI Yeast Anticancer Drug Screen. Data for the rad50EPP+ strain (AID 151);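 also: 0% = growth of vehicle-treated control cultures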; settings: S. cerevisiae rad50 mutant strain, active compounds read high
# How it was run: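 Read-out is yeast growth inhibition relative to vehicle; cells used were the rad50EPP+ strain.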
# [4] = NCI Yeast Anticancer Drug Screen. Data for the mgt1 strain (AID 153); settings: S. cerevisiae mgt1 mutant growth inhibition, active compounds read high
# How it was run: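 Measured: inhibition of mgt1 yeast growth by compound, normalized to vehicle-treated cultures.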
# [5] = NCI Yeast Anticancer Drug Screen. Data for the rad50 strain (AID 155);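 also: 0% = growth of vehicle-only cultures of the same strain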; settings: S. cerevisiae rad50 strain growth inhibition, active compounds read high
# How it was run: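 Yeast carrying a defined DNA repair defect were exposed to test compounds, and growth was compared with vehicle-treated controls to give percent inhibition.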
# [6] = NCI Yeast Anticancer Drug Screen. Data for the mec2-1 strain (AID 157); settings: S. cerevisiae mec2-1 strain, active compounds read high
# How it was run: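 Using mec2-1 yeast: add compound, measure growth, express inhibition versus vehicle-treated cultures.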
# [7] = NCI Yeast Anticancer Drug Screen. Data for the rad14 strain (AID 159);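 also: 0% = growth of vehicle-treated control cultures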; settings: S. cerevisiae rad14 strain growth inhibition, active compounds read high
# How it was run: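 Yeast cells carrying a defined DNA-repair defect were exposed to compounds, and growth inhibition was calculated relative to vehicle-treated control cultures.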
# [8] = NCI Yeast Anticancer Drug Screen. Data for the sgs1 mgt1 strain (AID 161);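 also: 0% = growth of cultures given vehicle only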; settings: S. cerevisiae sgs1 mgt1 strain, active compounds read high
# How it was run: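 This yeast growth screen uses a strain with defined DNA-repair lesions; compound-treated growth is compared with vehicle-treated growth.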
# [9] = NCI Yeast Anticancer Drug Screen. Data for the CLN2oe strain (AID 163);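 also: 0% = growth of vehicle-only control cultures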; settings: S. cerevisiae CLN2oe strain, active compounds read high
# How it was run: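 Whole-cell yeast growth assay. A strain engineered for altered cell-cycle control received compound, and inhibition relative to vehicle-treated cultures was recorded.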
# [10] = NCI Yeast Anticancer Drug Screen. Data for the bub3 strain (AID 167); settings: S. cerevisiae bub3 mutant strain, active compounds read high
# How it was run: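 Compounds were applied to a genetically altered yeast strain carrying a cell-cycle control defect. Growth inhibition was scored against vehicle-treated controls.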
# [11] = NCI Yeast Anticancer Drug Screen. Data for the wt2 strain (AID 169);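 also: 0% = growth of vehicle-treated yeast cultures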; settings: S. cerevisiae wt2 strain growth inhibition, active compounds read high
# How it was run: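 Treated yeast vs. vehicle-treated yeast: growth inhibition determined.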
# [12] = NCI Yeast Anticancer Drug Screen. Data for the mlh1 strain (AID 171);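 also: 0% = growth of vehicle-treated control cultures of the same strain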; settings: S. cerevisiae mlh1 strain growth inhibition, active compounds read high
# How it was run: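 A yeast strain with a defined genetic lesion serves as the test organism. Cultures receive compound or vehicle, and growth is measured.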
# [13] = NCI Yeast Anticancer Drug Screen. Data for the mlh1 rad18 strain (AID 175); settings: S. cerevisiae mlh1 rad18 strain growth inhibition, active compounds read high
# How it was run: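 Steps: expose repair-defective yeast to compound; measure growth; express inhibition against vehicle-treated controls.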
# [14] = NCI Yeast Anticancer Drug Screen. Data for the rad18 strain (AID 177); settings: S. cerevisiae rad18 mutant growth inhibition, active compounds read high
# How it was run: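 Measured value is growth inhibition of a yeast strain bearing a DNA repair alteration, referenced to vehicle-treated cells.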
# [15] = NCI Yeast Anticancer Drug Screen. Data for the cln2 rad14 strain (AID 165);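 also: 0% = growth equal to vehicle treated cultures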; settings: S. cerevisiae cln2 rad14 strain, active compounds read high
# How it was run: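 Yeast strain cln2 rad14, bearing defects in cell cycle control and DNA repair, serves as the test system; values reflect growth inhibition compared with vehicle.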
# [16] = NCI Yeast Anticancer Drug Screen. Data for the sgs1 strain (AID 173);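 also: 0% = growth of vehicle-only control cultures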; settings: S. cerevisiae sgs1 mutant, active compounds read high
# How it was run: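 A genetically defined yeast mutant is incubated with the test compound, and its growth is compared to that of the same strain given vehicle.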
# [17] = at 5.0 µM (retest, dose inferred, filed as 0.5)
# [18] = at 50.0 µM (retest, dose inferred, filed as 5.0)
compound,measurement,setting,value
S=C(Nc1ccc(Cl)c(Cl)c1)SCc1ccc2c(c1)OCO2,growth inhibition,[1]; at 1.2 µM,6%
same,growth inhibition,[1]; at 3.7 µM,54%
same,growth inhibition,[1]; at 11.0 µM,99% (active)
same,growth inhibition,[1]; at 33.0 µM,99% (active)
same,growth inhibition,[1]; at 100.0 µM,94% (active)
same,growth inhibition,[2]; at 1.2 µM,1%
same,growth inhibition,[2]; at 3.7 µM,49%
same,growth inhibition,[2]; at 11.0 µM,100% (active)
same,growth inhibition,[2]; at 33.0 µM,99% (active)
same,growth inhibition,[2]; at 100.0 µM,96% (active)
same,growth inhibition,[3]; at 1.2 µM,27%
same,growth inhibition,[3]; at 3.7 µM,84% (active)
same,growth inhibition,[3]; at 11.0 µM,99% (active)
same,growth inhibition,[3]; at 33.0 µM,99% (active)
same,growth inhibition,[3]; at 100.0 µM,97% (active)
same,growth inhibition,[4]; at 1.2 µM,-2%
same,growth inhibition,[4]; at 3.7 µM,15%
same,growth inhibition,[4]; at 11.0 µM,99% (active)
same,growth inhibition,[4]; at 33.0 µM,99% (active)
same,growth inhibition,[4]; at 100.0 µM,97% (active)
same,growth inhibition,[5]; at 1.2 µM,-4%
same,growth inhibition,[5]; at 3.7 µM,40%
same,growth inhibition,[5]; [17],52%
same,growth inhibition,[5]; at 11.0 µM,99% (active)
same,growth inhibition,[5]; at 33.0 µM,99% (active)
same,growth inhibition,[5]; [18],97% (active)
same,growth inhibition,[5]; at 50.0 µM,87.3% (active)
same,growth inhibition,[5]; at 100.0 µM,94% (active)
same,growth inhibition,[6]; at 1.2 µM,-2%
same,growth inhibition,[6]; at 3.7 µM,6%
same,growth inhibition,[6]; [17],78% (active)
same,growth inhibition,[6]; at 11.0 µM,100% (active)
same,growth inhibition,[6]; at 33.0 µM,99% (active)
same,growth inhibition,[6]; [18],98% (active)
same,growth inhibition,[6]; at 50.0 µM,92.1% (active)
same,growth inhibition,[6]; at 100.0 µM,97% (active)
same,growth inhibition,[7]; at 1.2 µM,4%
same,growth inhibition,[7]; at 3.7 µM,54%
same,growth inhibition,[7]; at 11.0 µM,100% (active)
same,growth inhibition,[7]; at 33.0 µM,99% (active)
same,growth inhibition,[7]; at 100.0 µM,96% (active)
same,growth inhibition,[8]; [17],77% (active)
same,growth inhibition,[8]; [18],98% (active)
same,growth inhibition,[8]; at 50.0 µM,89.6% (active)
same,growth inhibition,[9]; at 1.2 µM,-4%
same,growth inhibition,[9]; at 3.7 µM,-13%
same,growth inhibition,[9]; at 11.0 µM,99% (active)
same,growth inhibition,[9]; at 33.0 µM,99% (active)
same,growth inhibition,[9]; at 100.0 µM,93% (active)
same,growth inhibition,[10]; at 1.2 µM,-7%
same,growth inhibition,[10]; at 3.7 µM,29%
same,growth inhibition,[10]; [17],76% (active)
same,growth inhibition,[10]; at 11.0 µM,99% (active)
same,growth inhibition,[10]; at 33.0 µM,99% (active)
same,growth inhibition,[10]; [18],98% (active)
same,growth inhibition,[10]; at 50.0 µM,88.2% (active)
same,growth inhibition,[10]; at 100.0 µM,96% (active)
same,growth inhibition,[11]; at 1.2 µM,14%
same,growth inhibition,[11]; at 3.7 µM,90% (active)
same,growth inhibition,[11]; at 11.0 µM,100% (active)
same,growth inhibition,[11]; at 33.0 µM,100% (active)
same,growth inhibition,[11]; at 100.0 µM,97% (active)
same,growth inhibition,[12]; at 1.2 µM,-6%
same,growth inhibition,[12]; at 3.7 µM,66%
same,growth inhibition,[12]; at 11.0 µM,99% (active)
same,growth inhibition,[12]; at 33.0 µM,99% (active)
same,growth inhibition,[12]; at 100.0 µM,95% (active)
same,growth inhibition,[13]; [17],90% (active)
same,growth inhibition,[13]; [18],97% (active)
same,growth inhibition,[13]; at 50.0 µM,88.7% (active)
same,growth inhibition,[14]; at 1.2 µM,-7%
same,growth inhibition,[14]; at 3.7 µM,34%
same,growth inhibition,[14]; at 11.0 µM,99% (active)
same,growth inhibition,[14]; at 33.0 µM,99% (active)
same,growth inhibition,[14]; at 100.0 µM,96% (active)
OC(COc1cccc2ccccc12)CN1CCOCC1 (stereo not given),growth inhibition,[1]; at 1.2 µM,15%
same,growth inhibition,[1]; at 3.7 µM,32%
same,growth inhibition,[1]; at 11.0 µM,44%
same,growth inhibition,[1]; at 33.0 µM,51%
same,growth inhibition,[1]; at 100.0 µM,50%
same,growth inhibition,[2]; at 1.2 µM,13%
same,growth inhibition,[2]; at 3.7 µM,23%
same,growth inhibition,[2]; at 11.0 µM,30%
same,growth inhibition,[2]; at 33.0 µM,31%
same,growth inhibition,[2]; at 100.0 µM,30%
same,growth inhibition,[3]; at 1.2 µM,-5%
same,growth inhibition,[3]; at 3.7 µM,-6%
same,growth inhibition,[3]; at 11.0 µM,-9%
same,growth inhibition,[3]; at 33.0 µM,-9%
same,growth inhibition,[3]; at 100.0 µM,-3%
same,growth inhibition,[4]; at 1.2 µM,8%
same,growth inhibition,[4]; at 3.7 µM,26%
same,growth inhibition,[4]; at 11.0 µM,42%
same,growth inhibition,[4]; at 33.0 µM,52%
same,growth inhibition,[4]; at 100.0 µM,55%
same,growth inhibition,[5]; at 1.2 µM,11%
same,growth inhibition,[5]; at 3.7 µM,19%
same,growth inhibition,[5]; [17],54%
same,growth inhibition,[5]; at 11.0 µM,42%
same,growth inhibition,[5]; at 33.0 µM,37%
same,growth inhibition,[5]; [18],78% (active)
same,growth inhibition,[5]; at 50.0 µM,71.5% (active)
same,growth inhibition,[5]; at 100.0 µM,36%
same,growth inhibition,[6]; at 1.2 µM,9%
same,growth inhibition,[6]; at 3.7 µM,17%
same,growth inhibition,[6]; [17],24%
same,growth inhibition,[6]; at 11.0 µM,23%
same,growth inhibition,[6]; at 33.0 µM,27%
same,growth inhibition,[6]; [18],46%
same,growth inhibition,[6]; at 50.0 µM,37%
same,growth inhibition,[6]; at 100.0 µM,39%
same,growth inhibition,[7]; at 1.2 µM,41%
same,growth inhibition,[7]; at 3.7 µM,39%
same,growth inhibition,[7]; at 11.0 µM,45%
same,growth inhibition,[7]; at 33.0 µM,49%
same,growth inhibition,[7]; at 100.0 µM,52%
same,growth inhibition,[9]; at 1.2 µM,21%
same,growth inhibition,[9]; at 3.7 µM,48%
same,growth inhibition,[9]; at 11.0 µM,61%
same,growth inhibition,[9]; at 33.0 µM,69%
same,growth inhibition,[9]; at 100.0 µM,72% (active)
same,growth inhibition,[15]; [17],14%
same,growth inhibition,[15]; [18],59%
same,growth inhibition,[15]; at 50.0 µM,73.5% (active)
same,growth inhibition,[10]; at 1.2 µM,8%
same,growth inhibition,[10]; at 3.7 µM,25%
same,growth inhibition,[10]; [17],35%
same,growth inhibition,[10]; at 11.0 µM,29%
same,growth inhibition,[10]; at 33.0 µM,57%
same,growth inhibition,[10]; [18],60%
same,growth inhibition,[10]; at 50.0 µM,49.1%
same,growth inhibition,[10]; at 100.0 µM,47%
same,growth inhibition,[11]; at 1.2 µM,17%
same,growth inhibition,[11]; at 3.7 µM,27%
same,growth inhibition,[11]; at 11.0 µM,32%
same,growth inhibition,[11]; at 33.0 µM,39%
same,growth inhibition,[11]; at 100.0 µM,35%
same,growth inhibition,[12]; at 1.2 µM,11%
same,growth inhibition,[12]; at 3.7 µM,21%
same,growth inhibition,[12]; at 11.0 µM,33%
same,growth inhibition,[12]; at 33.0 µM,18%
same,growth inhibition,[12]; at 100.0 µM,37%
same,growth inhibition,[16]; at 1.2 µM,29%
same,growth inhibition,[16]; at 3.7 µM,49%
same,growth inhibition,[16]; at 11.0 µM,61%
same,growth inhibition,[16]; at 33.0 µM,59%
same,growth inhibition,[16]; at 100.0 µM,56%
same,growth inhibition,[13]; [17],37%
same,growth inhibition,[13]; [18],49%
same,growth inhibition,[13]; at 50.0 µM,37.3%
same,growth inhibition,[14]; at 1.2 µM,32%
same,growth inhibition,[14]; at 3.7 µM,39%
same,growth inhibition,[14]; at 11.0 µM,55%
same,growth inhibition,[14]; at 33.0 µM,64%
same,growth inhibition,[14]; at 100.0 µM,51%
